Source: PubChem BioAssay (NCI)
Where “and” joins values, the source holds several entries; their conditions need not be identical. Equal values may be shown once. Compounds without any hit were thinned out: in the full panel of roughly 83,000, 20% have a hit.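 Each cell line was grown in a 96-well plate and treated with one concentration of compound for 48 hours. Values below 10 were considered active.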 Calls of active or inactive are those of the source.

System: HL-60(TB) leukemia
Assay: NCI-60 one-dose screen, 48 h (100 = growth as untreated, 0 = no growth, -100 = all killed)
Conditions: 10 µM unless noted

Row | Structure (SMILES) | growth
1 | Cc1ccc(C(C(N)=O)C(C(N)=O)c2ccccc2)cc1 (centres undefined) | 84.7% (inactive)
2 | N/C(=N\N=C\c1cc2ccccc2s1)N/N=C/c1cc2ccccc2s1 | 94.4% (inactive)
3 | COCCCNC1=C(C#N)C(=O)NC(c2cccs2)S1 (centres undefined) | 145% (inactive)
4 | CC(C)OC(=O)Nn1cnc2ccccc21 | 96.5% (inactive)
5 | CC(=O)c1cc2c(N)c(C(=O)Nc3ccccc3)sc2nc1C | 55.6% (inactive)
6 | Cc1ccc2nc3ccccc3c(NCc3ccccc3)c2c1 | 40.6% (inactive)
7 | CCc1cnn2c(NCc3ccc[n+]([O-])c3)cc(N3CCCC[C@H]3CCO)nc12 | -43.2% (active)
8 | COc1ccc([N+](=O)[O-])cc1OC | 85.5% (inactive) and 99.2% (inactive)
9 | O=C(OCc1ccc2c(Cl)cc(Cl)c(O)c2n1)N1CCN(C(=O)c2cc3cc(F)ccc3[nH]2)CC1 | -49.4% (active)
10 | CCOC(=O)c1c[nH]c2cc(OCC3CC3)c(OCC3CC3)cc2c1=O | 104% (inactive)
11 | CCc1ccc(Nc2cc(C)nc3nc(C)nn23)cc1 | -54.6% (active)
12 | O=C(/C=C/c1ccc[nH]1)c1ccc(-n2ccc(C(F)(F)F)n2)cc1 | -18.4% (active)
13 | Nc1cccc(Nc2cc(S(=O)(=O)O)c(N)c3c2C(=O)c2ccccc2C3=O)c1 | 105% (inactive)
14 | CCCCCCCCCCCC(=O)C(CCCCCCCCCC)C(=O)Nc1ccccc1 (centres undefined) | 101% (inactive)
15 | Nc1cccc(-c2nc3sccn3c2-c2ccnc(NCCNS(=O)(=O)c3ccc(C(F)(F)F)cc3)n2)c1 | 89.1% (inactive)
16 | CNC(=O)c1cc(Oc2ccc(CC(=O)Nc3cc(C(C)(C)C)cn3C)cc2)ccn1 | 77.5% (inactive)
17 | CNc1ccc(Cl)cc1S(=O)(=O)c1ccccc1[N+](=O)[O-] | 65.3% (inactive) and 79.9% (inactive)
18 | Nc1ncnc2c1N=C(c1ccc3c(c1)OCO3)CC(c1cccc(Nc3ccnc4cc(Cl)ccc34)c1)N2 (centres undefined) | 37.9% (inactive)
19 | CCCCCCCCCCCCCCCC(N)c1ccccc1 (centres undefined) | -14.3% (active)
20 | Cc1ccc(NC(=O)Nc2ccc(Nc3ncnc4sc5c(c34)CCOC5)cc2)cc1Cl | 108% (inactive)

Row | Structure (SMILES) | growth
21 | COc1ccccc1Nc1nnc(-c2ccc(Cl)cc2)o1 | -9.62% (active)
22 | NC1=NC(c2ccccc2)C2=C(N1)/C(=C/c1ccccc1)CCC2 (centres undefined) | 80.7% (inactive)
23 | N#Cc1c(-c2cccs2)cc(-c2cccnc2)[nH]c1=O | 97.6% (inactive)
24 | Nc1c(C(=O)O)[nH]c(=O)[nH]c1=O | 81.3% (inactive)
25 | COc1ccc2c(c1)[n+]([O-])c(C#N)c(NC(=O)c1ccco1)[n+]2[O-] | 108% (inactive)
26 | C[n+]1c2ccccc2c(NC2CCNCC2)c2[nH]c3ccccc3c21 | 61.4% (inactive)
27 | Cc1cn(-c2cc(C(=O)Nc3cccc(C#Cc4cccc5[nH]nc(N)c45)c3)cc(C(F)(F)F)c2)cn1 | 25.1% (inactive)
28 | COc1ccc(S(=O)(=O)NCCNc2nccc(-c3c(-c4cccc(F)c4)nc4sccn34)n2)cc1 | 58.8% (inactive)
29 | O=C1/C(=C/c2ccc(Cl)c(Cl)c2)CN(C(=O)C(Cl)Cl)C/C1=C\c1ccc(Cl)c(Cl)c1 | -15.2% (active)
30 | CN1CCN(c2nc(-c3cccc4ccccc34)nc3sc4c(c23)CCCCCC4)CC1 | 91.6% (inactive)
31 | CCOC(=O)c1cc(C(=O)c2cc(OC)c(OC)c(OC)c2)n2ncc3ccccc3c12 | 28.7% (inactive)
32 | Cc1ccccc1CNc1ccc(N2CCOCC2)cc1 | 102% (inactive)
33 | CN(C)CCCOc1cccc(NC2=C(Cl)C(=O)C(Nc3cccc(OCCCN(C)C)c3)=C(Cl)C2=O)c1 | -53.2% (active)
34 | Cc1cc(=O)[nH]c(N=Nc2c(O)[nH]c3ccccc23)n1 | 79.8% (inactive)
35 | S=C(Nc1ccc(-c2nc(N3CCOCC3)c3cccn3n2)cc1)Nc1cccnc1 | 59.9% (inactive)
36 | CC(C)Oc1ccc2cc(-c3nn(CC4CCNCC4)c4ncnc(N)c34)ccc2c1 | 63.8% (inactive) and -56.6% (active)
37 | CC[C@H](Nc1ncnc2nc[nH]c12)c1nc2cccc(NCc3ccc(C(=O)NO)o3)c2c(=O)n1-c1ccccc1 | 81.4% (inactive)
38 | CC(=O)N1N=C(c2cccc(Nc3ccncc3)c2)CC1c1ccccc1 (centres undefined) | 78.9% (inactive)
39 | O=C1NCCC12CCN(c1c(Cl)cncc1-c1ccc(O)cc1)CC2 | 102% (inactive)
